This is a sample that favours compounds with a hit; in the whole collection about 12% have one here.
HP1b binding inh – inhibitors of HP1-beta chromodomain binding to methylated histone tails. P83916. AlphaScreen HP1-beta / biotin-H3K9me3 peptide binding. Potency, µM (highest dose often 114 µM), for inactives: at the top dose activity change, negative = inhibition, hits mostly inhibitors. actives 0.56% (n = 390,000). AID 540317; note: nearly all actives have a fitted effect of over 70% in size
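Compound inhibition of the preformed complex between 50 nM HP1-beta and 50 nM biotinylated H3K9me3 peptide was read by AlphaScreen. Buffer was PBS pH 7.4 with 0.01% Tween-20. Incubations ran 30 min at room temperature, with 10 ug/mL donor/acceptor beads.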
G9a inh – G9a (human) methyltransferase inhibition; Q96KQ7; G9a H3K9 monomethylation, AlphaScreen, 2 h; Potency, µM (top dose mostly 102 µM), for the others: top-dose activity, negative = inhibition, usual class: inhibitors; actives 8.8% (n = 350,000); AID 504332; note: % is set by controls: 0 for no effect and ±100 for the full control effect; nearly all actives have a fitted effect of over 75% in size
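Using a bead-based AlphaScreen, monomethylated H3K9 product from 2 h room-temperature reactions (G9a 20 nM, peptide 500 nM, SAM 20 uM) was detected with 0.5 ug/mL rabbit anti-H3K9me1 antibody.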
BAZ2B inh – BAZ2B (human) inhibition | Q9UIF8 | AlphaScreen BAZ2B-H3K14Ac peptide displacement | Potency, µM (doses to about 114 µM), inactives show top-dose activity change, negative = inhibition, usual class: inhibitors | actives 4.4% (n = 360,000) | AID 504333; note: % is set by controls: 0 for no effect and ±100 for the full control effect; nearly all actives have a fitted effect of over 60% in size
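AlphaScreen displacement of biotin-H3(5-23)K14Ac peptide (50 nM final) from BAZ2B (50 nM final) in PBS pH 7.4, 0.01% Tween-20; complex preformed 30 min RT, then compounds (top 110 uM) 30 min RT, beads 20 min dark.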
JMJD2A Tudor inh – blocks the human JMJD2A Tudor domain; O75164; AlphaScreen JMJD2A-Tudor / H3K4me3 peptide binding; Potency, µM (highest dose often 114 µM), without a hit: at the top dose activity change, negative = inhibition, usual class: inhibitors; actives 4.4% (n = 390,000); AID 504339; note: % is set by controls: 0 for no effect and ±100 for the full control effect; nearly all actives have a fitted effect of over 50% in size
Sfp inh – blocks B. subtilis Sfp PPTase activity. Q9F4F7. Biochemical Sfp PPTase activity, qHTS. Potency, µM, for the others: largest response in the series, negative = inhibition, most hits filed as inhibitors. actives 3.5% (n = 310,000);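 note: the enzyme is Sfp with the accession as filed and its product quenches rhodamine fluorescence; 0% = enzyme reaction without inhibitor and -100% = no enzyme wells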
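Fluorescence-quenching assay: 15 nM Sfp-PPTase preincubated 15 min at room temperature with compound, then 5 uM rhodamine-CoA and 12.5 uM BHQ-2-labelled YbbR peptide added. Fluorescence (ex 525/em 598 nm) read at start and after 30 min; difference gives rate.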
L3MBTL1 inh – L3MBTL1 (human) inhibition | Q9Y468 | AlphaScreen L3MBTL1–H3K9me1 peptide binding | Potency, µM (titrated, usually from 57.1 µM), inactives show at the highest dose activity, negative = inhibition, actives largely listed as inhibitors | actives 0.66% (n = 230,000) | AID 485360; note: % is set by controls: 0 for no effect and ±100 for the full control effect; nearly all actives have a fitted effect of over 60% in size
Target sequence (Q9Y468 whole entry, looked up): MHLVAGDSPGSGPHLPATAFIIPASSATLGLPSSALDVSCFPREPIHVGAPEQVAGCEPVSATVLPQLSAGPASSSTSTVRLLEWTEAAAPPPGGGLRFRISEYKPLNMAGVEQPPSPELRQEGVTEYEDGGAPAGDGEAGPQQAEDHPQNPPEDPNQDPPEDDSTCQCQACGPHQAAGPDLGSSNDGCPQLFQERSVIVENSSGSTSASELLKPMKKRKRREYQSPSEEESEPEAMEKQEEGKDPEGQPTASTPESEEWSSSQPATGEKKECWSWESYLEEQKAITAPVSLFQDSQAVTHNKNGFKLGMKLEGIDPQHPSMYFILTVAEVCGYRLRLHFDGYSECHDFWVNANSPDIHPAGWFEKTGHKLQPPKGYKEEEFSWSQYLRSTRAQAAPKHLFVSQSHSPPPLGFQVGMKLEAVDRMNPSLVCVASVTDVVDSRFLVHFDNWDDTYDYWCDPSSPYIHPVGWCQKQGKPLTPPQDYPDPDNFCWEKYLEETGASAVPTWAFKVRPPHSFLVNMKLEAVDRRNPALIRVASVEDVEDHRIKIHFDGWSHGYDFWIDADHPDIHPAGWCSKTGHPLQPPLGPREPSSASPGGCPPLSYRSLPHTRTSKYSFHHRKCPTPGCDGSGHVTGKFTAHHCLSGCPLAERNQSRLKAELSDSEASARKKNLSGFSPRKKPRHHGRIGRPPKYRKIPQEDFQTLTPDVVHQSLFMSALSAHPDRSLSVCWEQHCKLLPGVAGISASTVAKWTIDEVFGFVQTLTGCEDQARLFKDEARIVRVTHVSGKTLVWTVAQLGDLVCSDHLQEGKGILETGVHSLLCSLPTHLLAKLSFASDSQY
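L3MBTL1 50 nM + b-AHA-H3(1-15)K9me1 75 nM, 30 min RT; compound added, 30 min RT; streptavidin donor/Ni-chelate acceptor beads 10 ug/mL each final, 30 min RT dark; AlphaScreen read.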
* marks the source's active call; other numbers are inactive results; [ ] = dose if it differs, or a comment. Calls come from the whole dose curve; as a rule, active = well fitted curve in the direction sought with a large enough effect; inconclusive = small, poorly fitted or top-dose-only effect, or another doubt; inactive = no such curve, though single readings can be large; an effect the other way counts as inactive or inconclusive. Potency is the fitted concentration of half-maximal effect.

Results for Cc1ccc(C2CC(=O)n3nc(-c4ccc(Cl)cc4)nc3S2)cc1 (stereo unspecified) ?
HP1b binding inh: 32%; G9a inh: -47%[59 µM]; BAZ2B inh: 2%; JMJD2A Tudor inh: 9%

Results for COc1ccccc1N(CC(=O)NCc1ccc2c(c1)OCO2)C(=O)CCC(=O)Nc1nccs1 ?
HP1b binding inh: 16%; G9a inh: 16%[59 µM]; BAZ2B inh: -10%; JMJD2A Tudor inh: -17%; Sfp inh: -3%

Results for O=C(Nc1ccc(Cl)cc1)c1ccc2oc(=O)n(Cc3ccccc3)c2c1 ?
HP1b binding inh: 34%; G9a inh: 37%[59 µM]; BAZ2B inh: -16%; JMJD2A Tudor inh: 9%

Results for COc1ccc(/C=N/NC(=O)c2ccccc2)cc1CN1CCN(c2ccc(F)cc2)CC1 ?
HP1b binding inh: 1%; G9a inh: 26%[12.7 µM]; BAZ2B inh: -5%; JMJD2A Tudor inh: -16%; Sfp inh: 15%; L3MBTL1 inh: 7%

How did O=C1Cc2cc(S(=O)(=O)N3CCN(c4ccc([N+](=O)[O-])cc4)CC3)ccc2N1 do in these assays?
JMJD2A Tudor inh: -31%

How did COc1ccc(CNC2CCSc3ccccc32)cc1OC (stereo unspecified) do in these assays?
HP1b binding inh: inconclusive; G9a inh: 10µM*; BAZ2B inh: 50µM*; JMJD2A Tudor inh: 8.9µM*; Sfp inh: -9%

Results for CN1CCc2c(sc(N)c2C(N)=O)C1 ?
HP1b binding inh: 5%; G9a inh: inconclusive; BAZ2B inh: 4%; JMJD2A Tudor inh: inconclusive; Sfp inh: 56µM*; L3MBTL1 inh: -6%

How did CN(C)c1nc(C(=O)O)nc(N2CCOCC2)n1 do in these assays?
HP1b binding inh: 0%; G9a inh: inconclusive; BAZ2B inh: -28%; JMJD2A Tudor inh: 32µM*; Sfp inh: 7%; L3MBTL1 inh: 6%

What do the screens show for `COc1ccc([N+](=O)[O-])cc1NCC(=O)Nc1cccc(S(=O)(=O)N2CCCC2)c1`?
HP1b binding inh: 15%; G9a inh: inconclusive; BAZ2B inh: -19%; JMJD2A Tudor inh: -26%; L3MBTL1 inh: -9%

What do the screens show for `CSc1ccc(/C=N/N2CCN(c3ccccc3)CC2)cc1`?
HP1b binding inh: 24%; G9a inh: -28%; BAZ2B inh: -13%; JMJD2A Tudor inh: -6%; Sfp inh: 10%; L3MBTL1 inh: 1%

Results for Cc1ncc(S(=O)(=O)C(C)(C)C)c(N)n1 ?
HP1b binding inh: 7%; G9a inh: -3%; BAZ2B inh: -1%; JMJD2A Tudor inh: -3%; Sfp inh: -4%; L3MBTL1 inh: 3%

What do the screens show for `CCOC(=O)N1CCN(C(=S)NC(=O)c2cncc(Br)c2)CC1`?
HP1b binding inh: -11%; G9a inh: 4µM*; BAZ2B inh: -30%; JMJD2A Tudor inh: -14%; Sfp inh: -19%; L3MBTL1 inh: 6%

How did O=C(O)c1cccc(Nc2nc3ccccc3nc2NS(=O)(=O)c2cccs2)c1 do in these assays?
HP1b binding inh: 37%; G9a inh: 45µM*; BAZ2B inh: -5%[57.1 µM]; JMJD2A Tudor inh: -15%; Sfp inh: 14%

Results for O=c1[nH]c(NC2CCCCC2)nnc1Cc1ccccc1 ?
HP1b binding inh: 24%; G9a inh: inconclusive; BAZ2B inh: -9%; JMJD2A Tudor inh: 50µM*; Sfp inh: 11%; L3MBTL1 inh: 1%

Results for COC(=O)/C(=C/c1cn(C)c2ccccc12)[N+](=O)[O-] ?
G9a inh: inconclusive; BAZ2B inh: inconclusive; Sfp inh: 56µM*; L3MBTL1 inh: 1%

How did OCC[C@@H]1C[C@H](O)[C@@H](O)[C@]2(Cc3ccccc3CCO2)O1 do in these assays?
HP1b binding inh: 44%; BAZ2B inh: 0%; JMJD2A Tudor inh: -8%; Sfp inh: 10%; L3MBTL1 inh: 3%

Results for COc1ccc(Nc2c(-c3ccc(Cl)cc3)nc3cnccn23)cc1OC ?
HP1b binding inh: -37%; G9a inh: 13µM*; BAZ2B inh: 45µM*; JMJD2A Tudor inh: 56µM*
